Screening results as filed in PubChem BioAssay.
The list is not random: actives were taken first. Their share in the collection is about 4.1%.
M18AAP inhibitor: PfM18AAP enzyme inhibition; inhibition, % at 7.35 µM; 1.2% of 290,000 active; recombinant PfM18AAP, H-Glu-NHMec fluorogenic cleavage;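 active = inhibition above the campaign mean inhibition over all tested compounds plus 3 SD, cut at about 28% in these data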;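 note: 0% = plate median of test compound wells and 100% = 2 mM ZnCl2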
IDE inh: inhibitors of human insulin-degrading enzyme in cells; 0.41% of 320,000 active; HEK cells, FAbetaB cleavage, fluorescence polarization; P14735; inhibition, % at 5.59 µM;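 active = percent inhibition above the average of all tested compounds plus 3 SD, set per screening campaign, cut at about 16% in these data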;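 note: IDE supplied by intact live HEK cells; FP after avidin binding of uncleaved biotin substrate so inhibition keeps polarization high; 0% = DMSO wells and 100% = 60 µM reference IDE inhibitor Ii1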
ALR H2O2 inh: human ALR oxidase inhibition via reduced H2O2; 3.8% of 290,000 active; purified ALR, DTT oxidation, H2O2 HRP-luminol luminescence; P55789; inhibition, % (test concentration not listed);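 active = mean replicate inhibition above about 79%, with every replicate also reaching it, limit read from the data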
Target sequence (P55789 whole entry, looked up): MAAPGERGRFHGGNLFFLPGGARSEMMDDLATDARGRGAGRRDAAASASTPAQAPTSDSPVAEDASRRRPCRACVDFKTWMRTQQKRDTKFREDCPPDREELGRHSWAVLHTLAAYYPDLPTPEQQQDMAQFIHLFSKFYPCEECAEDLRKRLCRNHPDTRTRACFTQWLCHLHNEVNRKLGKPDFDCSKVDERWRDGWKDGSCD
CaV13 ICDI inh: Disruptors of the CACNA1D IQ motif to Ca2+-dependent inactivation inhibitor domain association, primary screening, Förster resonance energy transfer in intact living …. inhibition, % at 12.3 µM. HEK cells, CFP/YFP FRET ICDI-IQ, plate reader, 10 min; percent FRET-ratio fall versus neutral wells. 0.098% of 340,000 active;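 active = mean replicate inhibition of at least 30% and at least 1% of replicates passing that level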;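 note: 0% = median of the neutral control wells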
IDE act: boosts human insulin-degrading enzyme activity in HEK cells. FAbeta-B cleavage, fluorescence polarization; 0% vehicle, 100% cell-free pure enzyme wells. 0.073% of 340,000 active. AID 493087. activation, % at 5.96 µM;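 active = activation above the mean of all tested compounds plus 3 SD, set per screening campaign, cut at about 17% in these data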
PolyA inh: yeast polyadenylation inhibition; activity score, % at 12 µM; AID 1875; 0.02% of 300,000 active; S. cerevisiae SKY197-pL101 polyadenylation reporter, beta-gal luminescence; efflux-impaired pdr1/pdr3 knockout yeast; score 100 = 6 SD above DMSO;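 active = lowest replicate activity score at least 50, where 100 means six control SD above control mean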;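 note: yeast exposed to compound for 9 h at 30 °C; higher score means more reporter readthrough which indicates perturbed polyadenylation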
Starred values were filed as active, the others as inactive.

Results for Oc1[nH]c2ccccc2c1C=Nc1ccccc1 ?
M18AAP inhibitor: 5.8; IDE inh: -0.9; CaV13 ICDI inh: -14.8; IDE act: -3.3; PolyA inh: -0.7

What do the screens show for `Cc1ccc2oc(-c3ccc(NC(=O)c4ccc5c(c4)OCO5)cc3)nc2c1`?
M18AAP inhibitor: -4.6; IDE inh: 3.4; ALR H2O2 inh: -4.0; CaV13 ICDI inh: -5.1; IDE act: 4.2; PolyA inh: 1.3

How did S=c1[nH]nc(-c2ccccn2)n1/N=C/c1cccc2ccccc12 do in these assays?
M18AAP inhibitor: 2.7; IDE inh: 3.5; ALR H2O2 inh: 95.9*; CaV13 ICDI inh: -4.7; IDE act: 0.3; PolyA inh: 11.2

How did Cc1ccc2nc(Cl)c(/C=N/NC(=O)c3ccccc3O)cc2c1 do in these assays?
M18AAP inhibitor: -0.6; IDE inh: -4.6; ALR H2O2 inh: 96.9*; CaV13 ICDI inh: -1.0; IDE act: -2.3; PolyA inh: -16.0

Results for COc1ccc(NCC(O)Cn2c(C)c(C)c3ccccc32)cc1 (centres undefined) ?
M18AAP inhibitor: 9.0; IDE inh: 4.1; CaV13 ICDI inh: -7.2; IDE act: 2.2; PolyA inh: 8.6

How did CC(=O)Oc1ccc(/C(C)=N/N2CCN(Cc3ccc(C)cc3)CC2)cc1 do in these assays?
M18AAP inhibitor: 5.3; IDE inh: 2.5; ALR H2O2 inh: 5.0; CaV13 ICDI inh: -4.5; IDE act: -0.6; PolyA inh: -5.9

Results for COc1cccc(-c2nc(CS(=O)(=O)CC(=O)NCCCN3CCc4ccccc4C3)c(C)o2)c1 ?
M18AAP inhibitor: 0.3; IDE inh: 0.0; ALR H2O2 inh: 99.0*; CaV13 ICDI inh: -4.7; IDE act: -1.3; PolyA inh: -7.8

Results for CCN(CC)c1ccc(N2C(=NC(=O)C3CCCO3)SC3CS(=O)(=O)CC32)cc1 (centres undefined) ?
M18AAP inhibitor: 8.1; IDE inh: 0.0; ALR H2O2 inh: 98.7*; CaV13 ICDI inh: -2.0; IDE act: 3.7; PolyA inh: 2.5

How did Cc1nc2c(C(=O)N3CCOCC3)cnn2c(C)c1Cc1ccc(Cl)cc1 do in these assays?
M18AAP inhibitor: -1.0; IDE inh: -3.9; ALR H2O2 inh: 98.5*; CaV13 ICDI inh: -9.1; IDE act: 8.2; PolyA inh: -16.4

How did COCCCNC(=O)C1CCC(=O)N(c2ccc3c(c2)OCO3)C1c1ccc(OC)cc1 (centres undefined) do in these assays?
M18AAP inhibitor: 1.7; IDE inh: 3.0; ALR H2O2 inh: -3.0; CaV13 ICDI inh: -4.0; IDE act: 3.6; PolyA inh: 1.6

Results for COc1ccc(C(=O)N/C(=C/c2ccccc2F)C(=O)NCCN2CCOCC2)cc1OC ?
M18AAP inhibitor: -10.8; IDE inh: -12.5; ALR H2O2 inh: 9.7; CaV13 ICDI inh: -2.0; IDE act: 3.3; PolyA inh: -2.8

What do the screens show for `c1ccc(-c2nc(-c3ccco3)cs2)nc1`?
M18AAP inhibitor: -14.9; IDE inh: 8.0; ALR H2O2 inh: 98.4*; CaV13 ICDI inh: -8.4; IDE act: 2.0; PolyA inh: -14.7

What do the screens show for `COC(=O)C1=C(C)N(Cc2ccc(C(F)(F)F)cc2)C(=NCc2ccc(C(F)(F)F)cc2)NC1c1cccc(C(F)(F)F)c1` (centres undefined)?
CaV13 ICDI inh: -4.0

Results for Oc1c(Br)cc(Br)cc1CNc1cccc2cccnc12 ?
M18AAP inhibitor: 32.9*; IDE inh: 0.2; ALR H2O2 inh: -103.7; CaV13 ICDI inh: -5.3; IDE act: -1.6; PolyA inh: 1.7

Results for COc1cccc(-c2cc(CNC(=O)[C@H]3O[C@@H](n4ccc(=O)[nH]c4=O)[C@H](O)[C@@H]3O)no2)c1 ?
CaV13 ICDI inh: -2.9

How did COC(=O)C1=C(C)N(C)C(=NCc2ccc(OC)cc2)NC1c1ccccc1C(F)(F)F (centres undefined) do in these assays?
CaV13 ICDI inh: -2.7

What do the screens show for `CN1CCN(CCC(=O)N2c3ccccc3Sc3ccc(C(F)(F)F)cc32)CC1`?
M18AAP inhibitor: -3.7; IDE inh: -0.4; ALR H2O2 inh: 21.3; CaV13 ICDI inh: -11.8; IDE act: -1.1; PolyA inh: -4.7

Results for C[C@H](CO)N1C[C@H](C)[C@@H](CN(C)S(=O)(=O)c2cccc(F)c2)Oc2ncc(Br)cc2C1=O ?
CaV13 ICDI inh: -6.1

Results for COc1ccc(-c2nc(CS(=O)CC(=O)NCCCN3CC(C)CC(C)C3)c(C)o2)cc1OC (centres undefined) ?
M18AAP inhibitor: -5.0; IDE inh: 2.5; ALR H2O2 inh: 98.3*; CaV13 ICDI inh: -5.4; IDE act: 2.9; PolyA inh: 9.8

What do the screens show for `Cc1ccc(NC2CCCN(C(=O)CCn3nccc3C)C2)cc1C` (centres undefined)?
M18AAP inhibitor: 8.9; IDE inh: 7.7; ALR H2O2 inh: 99.4*; IDE act: 1.5; PolyA inh: -24.4

Results for COc1ccc(-c2nc3cnccn3c2Nc2ccc(C)cc2)cc1 ?
M18AAP inhibitor: -9.7; IDE inh: 4.0; ALR H2O2 inh: 85.7*; CaV13 ICDI inh: -4.5; IDE act: 4.6; PolyA inh: 0.8

Results for NC(N)=N/N=C/c1ccc(Cl)c(Cl)c1 ?
M18AAP inhibitor: 3.3; IDE inh: -0.1; ALR H2O2 inh: -4.1; CaV13 ICDI inh: -15.1; PolyA inh: 11.5

What do the screens show for `COc1ccc(Cc2nnc(N/N=C/c3ccc(N(C)C)cc3)[nH]c2=O)cc1OC`?
M18AAP inhibitor: 6.6; IDE inh: -1.0; ALR H2O2 inh: 98.8*; CaV13 ICDI inh: -6.3; IDE act: -1.6; PolyA inh: -7.5

How did CN1C(=O)[C@@]2(O[C@H]3C=CC=CN3C3=C2C(=O)CCC3)c2cc([N+](=O)[O-])ccc21 do in these assays?
CaV13 ICDI inh: -4.0

How did CCn1cc(CNC(=O)CCc2nnc(CCC3CCCCC3)o2)cn1 do in these assays?
M18AAP inhibitor: 0.0; IDE inh: 0.3; ALR H2O2 inh: -3.0; CaV13 ICDI inh: -0.6; IDE act: 3.9; PolyA inh: -7.5

Results for COc1cc(/C=N/NC(=O)CCNC(=O)c2ccccc2Cl)ccc1O ?
M18AAP inhibitor: -10.9; IDE inh: 0.8; ALR H2O2 inh: 98.8*; CaV13 ICDI inh: 0.2; IDE act: -1.6; PolyA inh: 2.1

How did S=C(NNC(=S)Nc1ccc(Cl)cc1)NNc1ccccc1 do in these assays?
CaV13 ICDI inh: -10.2

What do the screens show for `Cc1noc(C)c1C(=O)Nc1c(F)cc(F)cc1Br`?
M18AAP inhibitor: -9.7; IDE inh: 2.2; ALR H2O2 inh: -3.3; CaV13 ICDI inh: -6.5; IDE act: -5.5; PolyA inh: -15.1

What do the screens show for `O=C(CNC(=O)c1ccccc1)OCC(=O)c1ccccc1Cl`?
M18AAP inhibitor: -7.3; IDE inh: 0.7; ALR H2O2 inh: -3.0; IDE act: -4.8; PolyA inh: 8.1
